{"source": "PubChem BioAssay (NCATS)", "note": "Records with an inconclusive call do not appear. The source made the active and inactive calls. The call rests on the fitted dose curve; in most records, active means well fitted cell-killing curve with a large enough effect; inconclusive means small, poorly fitted or top-dose-only effect, or effect the other way; inactive means flat fitted curve, though single readings scatter. On the % scale 0 is the no-effect control and ±100 the full control effect; potency means the concentration at half of the fitted maximal effect.", "data": [{"tested_on": "PA-1", "assay": "Primary qHTS to identify gynecologic anti-cancer compounds using libraries of approved drugs and bioactive compounds (AID 1345084); further: nearly all actives have a fitted effect of over 55% in size", "conditions": "Gynecologic cancer cell panel viability, ATPlite luminescence, 48 h; series mostly up to 57.5 µM; activity change, negative = cytotoxicity: at the top concentration", "outline": "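Cell viability after 48 h drug treatment, ATPlite luminescence readout; five doses.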", "values": [{"compound": "COc1cc(O)cc(/C=C/c2ccc(O[C@@H]3O[C@H](CO)[C@@H](O)[C@H](O)[C@H]3O)cc2)c1", "activity change, negative = cytotoxicity": "9.91% [at 25.3 µM] (inactive)"}, {"compound": "Cc1nc(Nc2n[nH]c3c2CN(C(=O)NC(CN(C)C)c2ccccc2)C3(C)C)c2sccc2n1", "note": "(stereo unspecified)", "Potency": "0.316 µM (active)"}, {"compound": "C[C@@H]1O[C@@H](O[C@H]2[C@H](O)[C@@H](O)[C@H](O[C@H]3[C@H](O[C@H]4CC[C@@]5(C)C(=CC[C@@H]6C5CC[C@]5(C)[C@@H]7[C@H](C[C@@H]65)O[C@]5(CC[C@@](C)(CO[C@@H]6O[C@H](CO)[C@@H](O)[C@H](O)[C@H]6O)O5)[C@H]7C)C4)O[C@H](CO)[C@@H](O)[C@@H]3O)O[C@@H]2CO)[C@H](O)[C@H](O)[C@H]1O", "note": "(stereo partly specified)", "Potency": "1.78 µM (active)"}, {"compound": "O=C(Nc1c(-c2cccs2)nc2ccccn12)c1ccc(Cl)cc1", "activity change, negative = cytotoxicity": "-2.01% (inactive)"}, {"compound": "NCc1ccc(Nc2ncc(F)c(Nc3ccccc3)n2)cc1", "Potency": "12.6 µM (active)"}, {"compound": "CNC(C)C(=O)NC(C(=O)N1CCCC1c1nc(C(=O)c2ccc(F)cc2)cs1)C1CCCCC1", "note": "(stereo unspecified)", "activity change, negative = cytotoxicity": "-7.83% (inactive)"}, {"compound": "CC(=O)NC1=NN(C(C)=O)C(C)(c2ccccc2)S1", "note": "(stereo unspecified)", "Potency": "3.98 µM (active)"}, {"compound": "Cc1cc(C(=O)Nc2cccc(C(=O)Nc3cccc(C(F)(F)F)c3)c2)on1", "activity change, negative = cytotoxicity": "2.56% (inactive)"}, {"compound": "CC(C)c1nnc(-c2ccc(-c3ccccc3)nc2)n1-c1cccc2nonc12", "activity change, negative = cytotoxicity": "7.35% (inactive)"}, {"compound": "CC(C)(C)OC(=O)N1CCC(OCc2nc(-c3ccncc3)no2)CC1", "activity change, negative = cytotoxicity": "17.8% (inactive)"}, {"compound": "CC(C)[C@@H](CS(=O)(=O)C(C)C)N1C(=O)[C@@](C)(CC(=O)O)C[C@H](c2cccc(Cl)c2)[C@H]1c1ccc(Cl)cc1", "Potency": "4.47 µM (active)"}]}]}
